# Test results: PubChem BioAssay (NCI)
# This is part of a sample that, as a whole, favours compounds with a hit. Of some 83,000 tested, about 20% had one in any assay.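 The test compound was applied at a single concentration to cells in 96-well plates for 48 hours, and percent growth was recorded.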 Unmarked numbers belong to inactive results. Active and inactive are the calls of the source. The calls were made as follows: active = growth percent below 10; inactive = the rest.
# Legend:
# Test in all cases: NCI-60 one-dose screen, 48 h (100 = growth as untreated, 0 = no growth, -100 = all killed)
# Conditions in all cases: 10 µM
# DU-145 prostate = system: DU-145 prostate
# MALME-3M melanoma = system: MALME-3M melanoma
# MDA-MB-231 breast = system: MDA-MB-231 breast
# RXF 393 renal = system: RXF 393 renal
# SF-268 CNS = system: SF-268 CNS
# SF-295 CNS = system: SF-295 CNS
# SF-539 CNS = system: SF-539 CNS
# UACC-257 melanoma = system: UACC-257 melanoma
# M14 melanoma = system: M14 melanoma
# HCT-15 colon = system: HCT-15 colon
# HT29 colon = system: HT29 colon
# SNB-75 CNS = system: SNB-75 CNS
# SNB-19 CNS = system: SNB-19 CNS
# U251 CNS = system: U251 CNS
# PC-3 prostate = system: PC-3 prostate
# SK-MEL-5 melanoma = system: SK-MEL-5 melanoma
# UACC-62 melanoma = system: UACC-62 melanoma
# LOX IMVI melanoma = system: LOX IMVI melanoma
# SK-MEL-28 melanoma = system: SK-MEL-28 melanoma
# K-562 leukemia = system: K-562 leukemia
SMILES,growth (DU-145 prostate),growth (MALME-3M melanoma),growth (MDA-MB-231 breast),growth (RXF 393 renal),growth (SF-268 CNS),growth (SF-295 CNS),growth (SF-539 CNS),growth (UACC-257 melanoma),growth (M14 melanoma),growth (HCT-15 colon),growth (HT29 colon),growth (SNB-75 CNS),growth (SNB-19 CNS),growth (U251 CNS),growth (PC-3 prostate),growth (SK-MEL-5 melanoma),growth (UACC-62 melanoma),growth (LOX IMVI melanoma),growth (SK-MEL-28 melanoma),growth (K-562 leukemia)
CO[C@H]1CC(O[C@@H]2/C(C)=C/C[C@@H]3C[C@@H](C[C@]4(C=C[C@H](C)[C@@H](C5CCCCC5)O4)O3)OC(=O)[C@@H]3C=C(C)[C@@H](O)[C@H]4OC/C(=C\C=C\[C@@H]2C)[C@]43O)O[C@@H](C)C1O[C@H]1C[C@H](OC)[C@@H](O)[C@H](C)O1 (stereo partly drawn),-98.4% (active),-68.1% (active),-81.1% (active),-95.5% (active),-81.5% (active),-84.6% (active),-72.3% (active),-84% (active),-88% (active),-79.2% (active),-71.9% (active),-66.8% (active),-5.35% (active),-91.2% (active),-59.6% (active),-97.8% (active),-78.1% (active),-97.3% (active),-64.6% (active),
C[C@]12CCC3c4ccc(O)cc4C[C@@H](CCCCCCCCCS(=O)CCCC(F)(F)C(F)(F)F)C3C1CC[C@@H]2O (stereo partly drawn),103%,103%,79.5%,87.5%,97.1%,42.8%,86.4%,91.5%,100%,71.6%,72.1%,64.4%,89.8%,68.3%,52.5%,76%,83.3%,90.1%,97.1%,
CCCCCC(=O)O[C@]1(C(C)=O)CCC2C3CCC4=CC(=O)CC[C@]4(C)C3CC[C@@]21C (stereo partly drawn),55.4%,62.1%,29.1%,53.2%,43.6%,13.1%,74.8%,14%,23.8%,26.2%,16.6%,46.3%,43.7%,23.9%,6.12% (active),-1.8% (active),18.5%,10.4%,49.4%,
COc1cc(C2CC(c3cc(Cl)c(C)cc3O)=NN2c2ccc(S(N)(=O)=O)cc2)cc(OC)c1OC (stereo not drawn),35.9%,31.9%,-8.53% (active),-2.73% (active),24.6%,22%,2.6% (active),44.7%,-26.5% (active),16.7%,1.52% (active),45.7%,48.7%,16.9%,0.104% (active),-4.95% (active),16.3%,16.2%,31.7%,
CCc1c2c(nc3ccc(OC(=O)N4CCC(N5CCCCC5)CC4)cc13)-c1cc3c(c(=O)n1C2)COC(=O)[C@]3(O)CC,-5.72% (active),36.2%,102%,37.7%,12.5%,-24.5% (active),-22.1% (active),57.6%,2.35% (active),53.1%,28.8%,-5.06% (active),26%,13.6%,40.9%,-11.9% (active),17.9%,4.61% (active),67%,
C[C@@H](O)[C@H]1C(=O)N2C(C(=O)O)=C(SC3CN[C@H](C(=O)N(C)C)C3)[C@H](C)[C@H]12 (stereo partly drawn),110%,92.9%,99.6%,114%,105%,96.2%,113%,106%,100%,104%,103%,94.1%,119%,99.3%,92.4%,102%,99.4%,96.4%,109%,
Cc1nc2n(c(=O)c1CCN1CCC(c3noc4cc(F)ccc34)CC1)CCC[C@@H]2O,105%,89.6%,90.5%,108%,102%,87%,98.5%,96.2%,104%,93.8%,95.2%,87.1%,102%,93.7%,91.3%,100%,98.2%,97.4%,97.9%,
C#C[C@]1(O)CCC2C3CCc4cc(OC5CCCC5)ccc4C3CC[C@@]21C (stereo partly drawn),89%,121%,50.6%,97.7%,71.3%,77.2%,101%,92.6%,80.2%,24%,0.124% (active),96%,104%,69.9%,57.9%,100%,,42%,103%,
CN1C(C(=O)Nc2ccccn2)=C(O)c2sc(Cl)cc2S1(=O)=O,106%,102%,105%,111%,100%,94.8%,117%,100%,108%,112%,103%,89.5%,104%,95.4%,87.9%,102%,92.4%,96%,102%,
C[C@@H](O)[C@H]1C(=O)N2C(C(=O)O)=C(SCCN=CN)C[C@H]12,-7.37% (active),-60.1% (active),9.83% (active),1.5% (active),-4.56% (active),-5.26% (active),3.65% (active),-31% (active),-44.7% (active),8.86% (active),-3.23% (active),0.941% (active),8.6% (active),2.44% (active),1.74% (active),-87.2% (active),-38.8% (active),-42.6% (active),-41.3% (active),
COc1ccc(CCN2CCC(Nc3nc4ccccc4n3Cc3ccc(F)cc3)CC2)cc1,46.4%,-79.5% (active),-31.5% (active),-67.8% (active),27.7%,-85.7% (active),-81% (active),-81.7% (active),-99.4% (active),-23% (active),-53.6% (active),-29.9% (active),40.6%,-70.9% (active),29.4%,-100% (active),-85.6% (active),-87.9% (active),-76.7% (active),
Cc1ccccc1N1C(=O)c2cc(S(N)(=O)=O)c(Cl)cc2NC1C (stereo not drawn),111%,103%,119%,128%,106%,103%,111%,102%,111%,108%,101%,87.1%,116%,105%,93.6%,104%,114%,99.7%,116%,
CC(=O)[C@@]12O[C@](C)(c3ccccc3)O[C@@H]1CC1C3CCC4=CC(=O)CC[C@]4(C)C3CC[C@@]12C (stereo partly drawn),97.1%,85.2%,94.4%,88.9%,77.4%,44.4%,91.6%,73.2%,87%,71%,69.6%,79.5%,85.3%,72.3%,31.1%,55.1%,,72.3%,99%,
CCCc1nc(C(C)(C)O)c(C(=O)O)n1Cc1ccc(-c2ccccc2-c2nn[nH]n2)cc1,120%,102%,109%,117%,101%,95.3%,103%,103%,109%,101%,93.6%,66.9%,102%,103%,95.9%,110%,94.5%,94.7%,108%,
O=C(Nc1ccc(OCc2nnc(-c3ccc(Cl)cc3)o2)c(F)c1)Nc1ccc(Cl)c(C(F)(F)F)c1,9.34% (active),,,-10.2% (active),22.5%,1.05% (active),12.3%,-4.65% (active),3.31% (active),9.78% (active),-3.97% (active),20.4%,,-2.02% (active),5.92% (active),,,3.22% (active),20.2%,11.2%
O=c1[nH]c(=O)n(C2C[C@H](O)[C@@H](CO)O2)cc1C(F)(F)F (stereo partly drawn),123%,107%,107%,116%,114%,92.5%,112%,107%,108%,107%,103%,94.3%,119%,102%,91.9%,106%,108%,103%,120%,
